# Source: PMC4336329 (PLoS ONE, 2015)
# Among all 310,000 compounds or so, about 2,200 (0.71%) showed an effect of 50% or more. The effect is printed as a negative number. Many of the other results were omitted from the sample, so strong results are more common in it than they were.
# Biological target: human ether-à-go-go-related gene (hERG) potassium channel (human, UniProt Q12809)
# Assay: primary screen, population patch clamp on CHO cells stably expressing hERG; higher = less effect of the substance
# Chain of human ether-à-go-go-related gene (hERG) potassium channel (Q12809 whole entry, looked up): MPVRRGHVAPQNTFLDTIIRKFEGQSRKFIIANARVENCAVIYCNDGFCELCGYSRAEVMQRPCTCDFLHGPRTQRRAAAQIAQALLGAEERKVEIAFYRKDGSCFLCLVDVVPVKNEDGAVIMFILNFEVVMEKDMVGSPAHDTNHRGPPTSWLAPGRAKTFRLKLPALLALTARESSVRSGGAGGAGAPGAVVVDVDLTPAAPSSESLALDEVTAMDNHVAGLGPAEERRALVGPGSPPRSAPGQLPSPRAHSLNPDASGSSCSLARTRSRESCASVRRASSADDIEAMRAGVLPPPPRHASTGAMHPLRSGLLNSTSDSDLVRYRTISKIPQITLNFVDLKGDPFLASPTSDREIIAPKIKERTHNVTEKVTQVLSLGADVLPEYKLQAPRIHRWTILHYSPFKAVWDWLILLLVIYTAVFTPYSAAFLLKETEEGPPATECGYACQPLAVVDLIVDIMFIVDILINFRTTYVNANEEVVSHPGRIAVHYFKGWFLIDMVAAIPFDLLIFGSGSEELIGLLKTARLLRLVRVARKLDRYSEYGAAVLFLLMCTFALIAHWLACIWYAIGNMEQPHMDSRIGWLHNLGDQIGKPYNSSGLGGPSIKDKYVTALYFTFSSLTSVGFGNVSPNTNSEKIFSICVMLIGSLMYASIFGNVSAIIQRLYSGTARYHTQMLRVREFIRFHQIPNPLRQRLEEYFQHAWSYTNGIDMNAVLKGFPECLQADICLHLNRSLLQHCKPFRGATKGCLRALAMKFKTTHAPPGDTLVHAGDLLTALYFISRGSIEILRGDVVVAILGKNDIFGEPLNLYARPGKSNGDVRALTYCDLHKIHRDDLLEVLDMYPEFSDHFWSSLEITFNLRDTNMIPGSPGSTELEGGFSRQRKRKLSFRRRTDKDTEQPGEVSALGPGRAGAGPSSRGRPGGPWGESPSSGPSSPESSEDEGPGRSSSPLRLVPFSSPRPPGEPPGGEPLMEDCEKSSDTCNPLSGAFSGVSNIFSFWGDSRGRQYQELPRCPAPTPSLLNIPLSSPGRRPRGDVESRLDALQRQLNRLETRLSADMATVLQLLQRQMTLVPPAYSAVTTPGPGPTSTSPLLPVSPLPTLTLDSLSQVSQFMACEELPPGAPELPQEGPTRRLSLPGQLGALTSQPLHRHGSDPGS
row,Compound,"hERG current change (%, negative = inhibition) at 1uM [%]"
1,Cc1cc(C)nc(SCc2nnc(SCC(N)=O)n2Cc2ccco2)n1,-3.7
2,CN1CCN(C(=O)C2CCC(=O)N(Cc3cccc(C(F)(F)F)c3)C2)CC1 (stereo not shown),6.99
3,CC(C)c1ccc(NC(=O)c2ccc3c(c2)C(=O)N(Cc2cccnc2)C3=O)cc1,8.25
4,Cc1cc(C)c2cc(CN(CCN3CCCC3)C(=O)Nc3ccc(F)cc3)c(=O)[nH]c2c1,-57.9
5,CC(C)N(C(=O)/C=C/c1cccc([N+](=O)[O-])c1)C(C)C,7.97
6,COc1ccc(NC(=S)N2CCNC(=O)C2CC(=O)Nc2cccc(Cl)c2C)cc1 (stereo not shown),-5.98
7,CN1CCN(CCC(=O)Nc2cccc(F)c2)CC1,13
8,CCCCOc1ccc(CN(C)c2ncnc(N)n2)cc1,-1.16
9,O=C1C=C(O)C(n2cncn2)C(c2ccc(F)cc2)C1 (stereo not shown),-9.66
10,COCCn1c(C)cc(/C=C2\NC(=S)N(C)C2=O)c1C,9.65
11,COc1ccccc1N1CCN(S(=O)(=O)c2c(C)sc3ncn(CC(=O)NCCN(C)C)c(=O)c23)CC1,10.8
12,CCOC(=O)c1[nH]c2ccc(OC)cc2c1NC(=O)CCN1CCN(Cc2ccccc2)CC1,-36
13,Cc1c(C)c2ccc(OC(C)C(=O)NC3CCN(Cc4ccccc4)CC3)cc2oc1=O (stereo not shown),-17.2
14,COc1cccc(Cn2c(NCC(C)C)nc3c2c(=O)n(C)c(=O)n3C)c1,-7.04
15,COc1cc(OC)cc(C(=O)N2CCC(C(=O)c3ccc(F)cc3)CC2)c1,-1.28
16,Cc1ccc(C(=O)N/C(=C\c2cccs2)C(=O)NCCCn2ccnc2)cc1,-66
17,O=C(NC1CCN(Cc2ccccc2)CC1)C1CCN(c2nnc(-n3cccc3)s2)CC1,-28.2
18,C=CCN1N=C(c2ccc(Cl)s2)CSC1=O,22.3
19,Cc1ccc2c(c1)N(C(=O)CCC(=O)NCCCN1CCOCC1)CC(C)O2 (stereo not shown),-1.87
20,CCCCN(CCCC)CCNC(=O)c1cn(CC)c2ccc(S(=O)(=O)N(C)C3CCCCC3)cc2c1=O,-84.2
21,COc1ccc(NC(=S)N(CCCN2CCOCC2)C(C)c2cc3cccc(OC)c3o2)cc1 (stereo not shown),3.7
22,CN1CCC(CO)(Cc2ccccc2)CC1,4.74
23,CNCc1cc2ccc(C)cc2[nH]c1=O,-6.99

row,Compound,"hERG current change (%, negative = inhibition) at 1uM [%]"
1,CCn1c(SCC(=O)c2c(N)n(C)c(=O)n(C)c2=O)nnc1-c1ccccc1,14.2
2,O=S(=O)(c1ccccc1)N1CCN(c2ccnc3cc(Cl)ccc23)CC1,-79.9
3,CC(=O)Nc1ccc(CN2CCC(n3nccc3NC(=O)CCc3ccccc3)CC2)cc1,11.7
4,CC(Sc1nnc(C2CC2)n1C1CC1)C(=O)N(C)Cc1cccc(F)c1 (stereo not shown),-2.8
5,COc1ccc(CN2CCN(Cc3ccccc3C(F)(F)F)CC2)c(OC)c1.O=C(O)C(=O)O,-39.5
6,O=C(Nc1ccnn1C1CCN(Cc2ccc(OC(F)F)cc2)CC1)C1CCCC1,-81.5
7,CCOC(=O)Cn1cnc2c(nnn2-c2cccc(OC)c2)c1=O,17
8,COCCn1c(=N)c(C(=O)NCc2ccco2)cc2c(=O)n3ccccc3nc21,-88
9,CC1CN(C(=O)CCC(=O)NCCCN2CCN(Cc3ccccc3)CC2)c2cc(Cl)ccc2O1 (stereo not shown),-68.1
10,Cc1ccc(CN2CCN(CCCn3cccn3)CC2CCO)cc1 (stereo not shown),-23.7
11,OCCC1CN(CCCc2ccccc2)CCN1CCc1ccccc1 (stereo not shown),-32.3
12,CC1(C)CC2(CC(c3ccccc3)Oc3cc(O)ccc32)NC(=O)N1 (stereo not shown),10.8
13,CCOc1ccccc1NC(=S)N(CCCN1CCOCC1)Cc1cn(C)c2ccccc12,5.62
14,Cc1cc(C(=O)NC2CC(C)(C)Cc3c2cnn3-c2ccc(F)cc2)nn1C (stereo not shown),5.91
15,O=[N+]([O-])c1ccc(CN2CCN(Cc3c[nH]c4ccccc34)CC2)cc1,-73.7
16,Cc1ccsc1C(=O)C1CCCN(Cc2cnc(N)nc2)C1 (stereo not shown),4.23
17,Cc1ccc(NC(=O)/C(=C\c2cccc([N+](=O)[O-])c2)NC(=O)c2cccs2)cc1,4.59
18,O=C(NNC(=O)C1CCCO1)c1ccc(Br)cc1 (stereo not shown),8.75
19,COc1cc(OC)c(CN2CCC(CO)(CCOc3ccccc3)CC2)c(OC)c1,-87.7
20,Fc1ccc(NC(=S)NC2CCN(Cc3ccccc3)CC2)cc1,6.75
21,COC(=O)C(NC(=O)c1c(C)nn(C)c1Cl)c1ccccc1 (stereo not shown),14.2
22,CC(C)Cn1c(SCC(=O)N(C)C2CCS(=O)(=O)C2)nc2cc(Cl)ccc2c1=O (stereo not shown),4.62
23,CC(c1ccco1)N(C(=O)COc1ccccc1[N+](=O)[O-])c1ccccn1 (stereo not shown),0.845

row,Compound,"hERG current change (%, negative = inhibition) at 1uM [%]"
1,COc1ccc(N=C2SCCCN2C)cc1.I,15.8
2,CC(C(=O)N1CCCC1)N(c1ccccc1)S(C)(=O)=O (stereo not shown),20.3
3,CCOC(=O)c1[nH]c2ccc(F)cc2c1NC(=O)CN1CCc2cc(OC)c(OC)cc2C1,11.2
4,COc1ccc(NC(=O)CN(C)C(=O)c2ccc(NC3CC3)c([N+](=O)[O-])c2)cc1,-68.6
5,COC(=O)c1nn(-c2cccc(C(F)(F)F)c2)ccc1=O,8.73
6,CCc1ccc(NC(=O)c2nc(S(=O)(=O)Cc3ccccc3)ncc2Cl)cc1,20.7
7,CCOC(=O)C(C)Sc1nnc(Cn2c(=O)sc3ccccc32)n1-c1ccccc1 (stereo not shown),4.98
8,O=C(CCN1C(=O)C2C3C=CC(C3)C2C1=O)N1CCN(c2ccc([N+](=O)[O-])cc2)CC1 (stereo not shown),-49.5
9,CCn1cc(Cl)c(C(=O)Nc2nc3ccccc3n2CCN2CCCCC2)n1,-51.8
10,CC1CCN(CC(C)OC(=O)c2ccc3c(c2)OCCO3)CC1.Cl (stereo not shown),3.75
11,O=C(Cc1ccccc1)N1CCN(C2CCCCCC2)CC1.O=C(O)C(=O)O,4.29
12,CC(Oc1ccccc1)C(=O)N=C1SC2CS(=O)(=O)CC2N1CCc1ccccc1 (stereo not shown),8.75
13,COc1ccccc1NC(=O)c1ccc(COc2ccccc2Br)o1,13.8
14,O=C1OC(Nc2ccc(Cl)cn2)c2ccccc21 (stereo not shown),2.2
15,CC(C)(C)c1ccc(S(=O)(=O)N2CCC(c3nc4ccc(Cl)cc4[nH]3)CC2)cc1,7.6
16,Cc1oc(-c2ccc(Cl)cc2)nc1CN1CCC(C(=O)NCc2ccco2)CC1,-58.3
17,C#CC1CN(Cc2ccccc2)CC(C#C)N1C.Cl (stereo not shown),15.1
18,CCOc1ccc(S(=O)(=O)NCC2CCCO2)c2ccccc12 (stereo not shown),4.4
19,CCn1cc(C(=O)NCCCN2CCCC(C)C2)c(=O)c2cc(S(=O)(=O)N3CCc4ccccc4C3)ccc21 (stereo not shown),-64.2
20,COc1ccc(C(=O)NC2CCC(O)CC2)cc1S(=O)(=O)NCc1ccc(Cl)cc1 (stereo not shown),-0.258
21,O=C(Nc1c(-c2ccc(F)cc2)nc2ccccn12)c1ccc(F)cc1,-4.64
22,CO/N=C(\Cn1ncc(NC2CCCCC2)c(Br)c1=O)c1ccc(Cl)cc1,-1.74
23,COc1ccc(CCn2c(=N)c(C(=O)NCCN3CCOCC3)cc3c(=O)n4cccc(C)c4nc32)cc1OC,-44.4

row,Compound,"hERG current change (%, negative = inhibition) at 1uM [%]"
1,Cc1ccccc1C(=O)Nc1ccnn1C1CCN(CCCc2ccccc2)CC1,-84.5
2,COc1ccc(/C=C/c2cc(-c3ccc(C)cc3)o[n+]2C)cc1.F[B-](F)(F)F,-76.5
3,N=c1c(C(=O)NC2CCCC2)cc2c(=O)n3ccccc3nc2n1C1CCCCC1,-86.9
4,O=C(NCCc1ccccc1)/C(=C\c1ccccc1)NC(=O)c1ccco1,9.3
5,Cn1nccc1NC(=O)NC(=O)c1c(Cl)cccc1Cl,8.82
6,Cc1ccc(NC(=O)Cn2cccc2C2=NC(c3ccccc3)CO2)c(C)c1 (stereo not shown),3.9
7,CCN1c2ccccc2-c2nc3ccccc3n2C1c1cccs1 (stereo not shown),4.28
8,CCOc1ccc(C(=O)N2CCN(Cc3ccccc3)CC2)cc1,-60.3
9,CCOC(=O)c1sc(-c2ccccc2)nc1C,9.24
10,CC(COc1ccccc1)N1CCC(CO)(Cc2ccccc2)CC1 (stereo not shown),-13.3
11,O=C1CN(c2ccccc2)C(=S)N1C(=O)c1ccccc1,13.5
12,Cc1ccc(C)c2c(SC(C)C(=O)NCc3ccco3)nc(-c3ccccc3)nc12 (stereo not shown),-71.2
13,COC(CNC(=O)c1ccc2c(c1)ncn2-c1ccc(F)c(F)c1)OC,-5.49
14,COc1ccc(CCNC(=O)c2cc3c(=O)n4cccc(C)c4nc3n(CCCN3CCOCC3)c2=N)cc1,-85.1
15,Cc1ccc(C)c(NC(=O)COC(=O)CNC(=O)c2ccccc2Cl)c1,9.98
16,Cc1cccn2c(=O)c3cc(C(=O)NCC4CCCO4)c(=N)n(Cc4cccnc4)c3nc12 (stereo not shown),-96.3
17,Clc1ccc(Oc2ncnc3oc(-c4ccccc4)cc23)cc1,6.4
18,Cc1ccc2c(c1)CC1(CN2C)C(=O)NC(=O)N(C(C)C)C1=O (stereo not shown),19.3
19,CCOC(=O)c1cnc2ccc(OC)cc2c1NCc1ccccc1,-33.4
20,COc1ccc(-c2c[n+](CC(=O)c3ccccc3)c3n2CCCCC3)cc1.[Br-],13.7
21,CCOC(=O)/C(C#N)=C\c1c(C)cc(C)c(COC(C)=O)c1C,15.6
22,Cc1ccc(C(=O)N/C(=C/c2cccs2)C(=O)NCCCn2ccnc2)cc1,-50
